Hits are enriched below; roughly 21% of the tested compounds scored in any of these assays.
D3 antag: qHTS of D3 Dopamine Receptor Antagonist: qHTS. D(3) dopamine receptor (Homo sapiens), P35462. AID 652054, 2013. D3R cells, DiscoveRx beta-arrestin luminescence, antagonist mode; active compounds read low. 360,000 compounds, 2.5% hits. max response, negative = inhibition, %; in the data active = max response below about -50%; inconclusive = no clear call, values can overlap the other calls
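Cells plated overnight at 1500 cells/well, then exposed to library compounds with dopamine controls for 90 minutes at 37 degrees C. DiscoveRx reagent added for 30–60 minutes at room temperature; luminescence read, quantitative HTS format.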
IL-1B inflam inh: qHTS for Inhibitors of Inflammasome Signaling: IL-1-beta AlphaLISA Primary Screen. THP-1 LPS/ATP IL-1B secretion, AlphaLISA, 16 h; active compounds read low. activity change, % at 57.5 µM. 360,000 compounds, 4.7% hits. AID 743279, 2014; in the data active = activity change below about -50%; inconclusive = mostly about -30% to -49%
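Secreted IL-1B measured by AlphaLISA bead assay after 16 h compound exposure of THP-1 cells; compounds (final up to 57.5 uM) added 1 h before LPS (250 ng/mL) and ATP (1.25 mM) stimulation; lower signal means less secretion.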
ClpP mod: qHTS Assay for Activators of ClpP; purified B. subtilis ClpP, FRET peptide cleavage, 20 min; Potency, µM (doses to about 57.5 µM); 340,000 compounds, 1.9% hits; active = well fitted falling curve with a large enough effect; inconclusive = small, poorly fitted or top-dose-only effect; inactive = no such curve, though single readings can be large or run the other way; also: the source files actives as falling curves though it sought activators and does not explain the sign; nearly all actives have a fitted effect of over 65% in size
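FRET quenching reversal measured ClpP activation: 10 microg/mL B. subtilis ClpP at pH 8 with the FRET-FV decapeptide, read at 430 nm after 320 nm excitation. The 20-min minus 0-min signal was scaled between DMSO/no-enzyme wells and ADEP (5.8 microM final).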
D3 ag: qHTS of D3 Dopamine Receptor Agonist: qHTS; D(3) dopamine receptor (Homo sapiens), P35462; D3R DiscoveRx beta-arrestin cells, luminescence, 90 min; max activation, %; 410,000 compounds, 0.58% hits; in the data active = max activation above about 30%
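Agonist mode: compounds and dopamine controls were applied to plated cells for 90 min at 37 degrees C after an overnight attachment at 1500 cells/well. Luminescent read-out followed 30 - 60 minutes at room temperature with DiscoveRx detection reagent.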
DT40 TDP1 no CPT: qHTS for Inhibitors of human tyrosyl-DNA phosphodiesterase 1 (TDP1): qHTS in cells in absence of CPT; DT40 Tdp1-/- hTDP1 cells, no CPT, ATP luminescence, 48 h; Potency, µM (top dose mostly 46.2 µM), most hits filed as inhibitors; 420,000 compounds, 15% hits; also: nearly all actives have a fitted effect of over 55% in size
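Compound effects on proliferation are scored in DT40 Tdp1-/-;hTDP1 cells in the absence of CPT. ATP levels (CellTiter-Glo luminescence) are recorded after a ≥48 hr, 37 °C incubation.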
TDP1 cell CPT: qHTS for Inhibitors of human tyrosyl-DNA phosphodiesterase 1 (TDP1): qHTS in cells in presence of CPT; chicken DT40 Tdp1-/-;hTDP1 cells + 20 nM CPT, ATP luminescence, 48 h; Potency, µM (titrated, usually from 46.2 µM), usual class: inhibitors; 420,000 compounds, 12% hits; also: nearly all actives have a fitted effect of over 55% in size
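Chicken DT40 Tdp1-/- cells complemented with human TDP1, 400 cells/well, exposed to compounds plus 20 nM camptothecin for at least 48 h at 37 C; viability read as ATP content by CellTiter-Glo luminescence.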
Of the large screens only hits and unclear results are named; the others gave an inactive call. Unless noted, calls follow the shape of the dose curve; as a rule, active = well fitted inhibition curve with a large enough effect; inconclusive = small, poorly fitted or top-dose-only effect; inactive = flat fitted curve, though single readings scatter.

COc1ccc2c(c1)C=C(C(=O)OCc1cccnc1)CO2	none (no result: ClpP mod)
Cc1c(O)ccc2c(CN3CCN(C/C=C/c4ccccc4)CC3)cc(=O)oc12	IL-1B inflam inh -76.7, DT40 TDP1 no CPT inconclusive, TDP1 cell CPT inconclusive (no result: ClpP mod)
Cc1ccccc1NC(=O)C1CCN(C(=O)c2ccc(F)cc2)CC1	none (no result: D3 antag, IL-1B inflam inh)
COc1ccc(CCNC(=O)CCCCn2c(=O)c3ccccc3n(CC(=O)Nc3ccccc3C)c2=O)cc1OC	none (no result: D3 antag, IL-1B inflam inh)
CN1CCN(c2nc3c(S(=O)(=O)c4ccc(Br)cc4)nnn3c3ccsc23)CC1	DT40 TDP1 no CPT inconclusive, TDP1 cell CPT inconclusive (no result: D3 antag, IL-1B inflam inh)
O=C(CN1C(=O)COc2ccc(S(=O)(=O)N3CCOCC3)cc21)N1CCN(c2ccc(F)cc2)CC1	none (no result: D3 antag, IL-1B inflam inh, DT40 TDP1 no CPT, TDP1 cell CPT)
COc1ccc(-c2[nH]ncc2N=Nc2ccccc2)cc1	IL-1B inflam inh -68, DT40 TDP1 no CPT inconclusive, TDP1 cell CPT inconclusive (no result: ClpP mod)
CC(=O)C[C@@H]1SC[C@H](c2ccccc2)N1S(=O)(=O)c1ccc(C)cc1	DT40 TDP1 no CPT 15µM, TDP1 cell CPT 15µM
Cc1ccccc1CN(C)CC(=O)Nc1ccccc1-c1ccccc1	DT40 TDP1 no CPT inconclusive
OC(COc1ccc(CNCc2cccnc2)cc1)CN1CCc2ccccc2C1 (configuration not stated)	D3 antag -103, DT40 TDP1 no CPT inconclusive
C(=C\c1ccccc1)/CN1CCN(C(c2nnnn2-c2ccc3c(c2)OCCO3)C2CC2)CC1 (configuration not stated)	D3 antag inconclusive, D3 ag 41, DT40 TDP1 no CPT 15µM, TDP1 cell CPT 23µM
CC(=O)N/C(=C/c1ccccc1)c1ccncc1	DT40 TDP1 no CPT 11µM, TDP1 cell CPT 7.9µM (no result: D3 antag, IL-1B inflam inh, D3 ag)
CC(C)[C@H](NC(=O)NCc1ccc(F)cc1)C(=O)O	none
O=C(O)CCn1c(-c2ccccc2)cc2ccccc21	none (no result: ClpP mod)
COCCCNc1ccn2nc(-c3cccc(OCc4ccccc4)c3)cc2n1	DT40 TDP1 no CPT 7.3µM, TDP1 cell CPT inconclusive
C=CCNS(=O)(=O)c1ccc(OCC(=O)OCC)cc1	D3 antag -60
Cc1onc(-c2ccccc2)c1C(=O)n1nnc2ccccc21	ClpP mod 28.2µM, DT40 TDP1 no CPT inconclusive, TDP1 cell CPT inconclusive
O=C(Nc1nc(-c2cc(F)ccc2F)cs1)C1=COCCO1	D3 antag inconclusive, DT40 TDP1 no CPT inconclusive, TDP1 cell CPT 18µM
O=C(NCc1ccc(F)cc1)Nc1nnc([C@H]2C[C@H](O)[C@@H](CO)O2)s1	none
O=S(=O)(CCN(CCS(=O)(=O)C(F)(F)F)CC1CCCO1)C(F)(F)F (configuration not stated)	DT40 TDP1 no CPT 2.3µM, TDP1 cell CPT 2.3µM
Cc1ccccc1NC(=S)NCc1ccc2c(c1)cc(C)n2C	DT40 TDP1 no CPT 3.3µM, TDP1 cell CPT 2.9µM
O=S(=O)(NCCc1csc(-c2ccc(F)cc2)n1)c1ccc(F)cc1F	DT40 TDP1 no CPT 21µM, TDP1 cell CPT 16µM (no result: D3 antag, IL-1B inflam inh)
C#CCOCCOCCOCCNc1nc(N2CCN(C(=O)C([C@@H](C)CC)n3cc(C(N)Cc4ccc(O)cc4)nn3)CC2)nc(N2CCN(C(=O)[C@H](CCC(=O)O)n3cc(C(N)CO)nn3)CC2)n1 (some centres not stated)	none
CC[C@@H]1/C=C(\C)C[C@H](C)C[C@H](OC)[C@H]2O[C@@](O)(C(=O)C(=O)N3CCCC[C@H]3C(=O)O[C@H](/C(C)=C/[C@@H]3CC[C@@H](Cl)[C@H](OC)C3)[C@H](C)[C@@H](O)CC1=O)[C@H](C)C[C@@H]2OC	DT40 TDP1 no CPT inconclusive, TDP1 cell CPT inconclusive (no result: D3 antag, IL-1B inflam inh, ClpP mod)
CSc1ncccc1C(=O)OCC(=O)NC1CCCCC1	none
O=C(NCc1ccc(F)cc1)Nc1nnc([C@@H]2C[C@H](O)[C@@H](CO)O2)s1	none

From PubChem
